These results are taken from PubChem BioAssay AID504613 (National Center for Advancing Translational Sciences (NCATS), 2011).

For orientation: IC50 means the concentration at which inhibition is half-maximal.

Calls of active or inactive are those of the source.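 The calls were made as follows: active = clear growth inhibition over 72 hours in leukemia cell lines carrying a fused MLL gene, giving a fitted IC50; inactive = the rest.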

The experiment in a line: Confirmation of Inhibitors Targeting the Menin-MLL Interaction in MLL Related Leukemias: Confirmation in an MLL leukemia cell growth assay. As to conditions: MV4-11 MLL-AF4 leukemia growth, MTT absorbance, 72 h; series mostly up to 50 µM. The text has this: qHTS Assay for Inhibitors Targeting the Menin-MLL Interaction in MLL Related Leukemias NIH Chemical Genomics Center [NCGC] NIH Molecular Libraries Probe Centers Network [MLPCN] MLPCN Grant: MH084875-01A1 Assay Submitter (PI): Jolanta Grembecka, Tomasz Cierpicki, University of Virginia Translocations of the MLL (Mixed Lineage Leukemia) gene are frequently found in human leukemias affecting both children and adults. Fusion of MLL to one of more than 60 genes results in generation of oncogenic proteins upregulating Hox genes, which are vital to blood cell development. Patients harboring fusion of the MLL gene suffer from aggressive leukemias and respond poorly to available therapies. All of the oncogenic fusion proteins have a preserved N-terminal fragment of MLL that has been identified to interact with menin. It has been recently discovered that association with menin is critical to the leukemogenic activity of the MLL fusion oncoproteins. […] We have developed and optimized a fluorescence polarization-based assay for the identification of Menin-MLL inhibitors. […]
Inhibition of cell proliferation in the MLL leukemia cells: MV4-11 (MLL-AF4), ML-2 (MLL-AF6) KOPN-8 (MLL-ENL) induced by compound measured after 72h treatment, as detected by the MTT cell viability assay. […] Plates were read for absorbance at 570 nm using a PHERAstar BMG microplate reader. […]
As for `N#Cc1ccc(OCCCN2CCC(C(O)(c3ccccc3)C3CCCC3)CC2)cc1` (configuration not stated), the IC50 is 12.8 µM (active).

For the compound `N#Cc1ccc(OCCCN2CCC(C(O)c3ccccc3)CC2)cc1` (configuration not stated), the IC50 entry was “inactive”.
